Experiment [1] is described as follows: antimalarial activity against Dd2 strain (AID 2302;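 active = growth inhibition above 50% at the single 2 µM test dose, taken to imply half-maximal potency below 2 µM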;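 also: 0% = DMSO untreated growth and 100% = chloroquine plus artemisinin killed control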). The conditions noted are these: P. falciparum Dd2 in RBCs, LDH growth readout, 72 h; at 2 µM; hits give high values.
Experiment [2] is described as follows: human hepatoma cell viability loss – ATP luminescence, cytotoxicity control for P. falciparum antimalarial project, primary screen (AID 2303;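 active = inhibition above 50%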;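 also: 0% = DMSO wells and 100% = digitonin-killed cells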). The conditions noted are these: HepG2 viability, 24-48 h, at 10 µM, hits give high values.
Experiment [3] deals with L-lactate dehydrogenase (Plasmodium falciparum (isolate CDC / Honduras)) (UniProt Q27743). Put plainly: PfLDH activity inhibition – cell lysate, 3D7 strain, counter-screen for P. falciparum growth inhibition project (AID 2304).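 Also: 0% = vehicle and 100% = reference inhibitor.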 The following applies: P. falciparum 3D7 crude extract, LDH APAD/NBT absorbance; at 2 µM; hits give high values. In general terms: A counterscreen serves to expose hits that act by an unwanted route or on another target.

A short description of experiment [4]: inhibition of 3D7 malaria parasite growth – strain 3D7 (AID 2306).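 Also: 0% = DMSO wells and 100% = chloroquine plus artemisinin control wells.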 The following applies: P. falciparum 3D7 erythrocytic growth, LDH absorbance, 72 h; at 2 µM; hits give high values.
Experiment [5] concerns the target Calcium-dependent protein kinase 1 (Plasmodium falciparum (isolate 3D7)) (UniProt P62344). Put plainly: PfCDPK1 kinase inhibitors, biochemical, TCAMS library (AID 1159585; cut-off not given, nearly all actives have IC50 up to about 0.98 µM;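 also: inhibitors leave more ATP so luminescence rises with inhibition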). The conditions noted are these: recombinant PfCDPK1, Kinase-Glo ATP depletion luminescence. For orientation: In Kinase-Glo more light means more ATP remaining.
Experiment [6] deals with Plasmodium falciparum protein kinase 6 (PK6, PF3D7_1337100) (UniProt Q8IDW1). Put plainly: PfPK6 kinase inhibitors, biochemical, TCAMS library (AID 1159586). The following applies: recombinant PfPK6, Kinase-Glo ATP depletion luminescence.
For experiment [7], the target named is Protein kinase 7 (PK7), Plasmodium falciparum 3D7 (PF3D7_0213400) (UniProt Q7YTF7). As to the kind of experiment: inhibition of Plasmodium PK7 catalytic activity – biochemical, TCAMS antimalarial set, Kinase-Glo luminescence (AID 1159587). The conditions noted are these: recombinant PfPK7, Kinase-Glo ATP depletion luminescence.
Experiment [8] concerns the target Calcium-dependent protein kinase 4 (Plasmodium falciparum (isolate 3D7)) (UniProt Q8IBS5). Put plainly: PfCDPK4 kinase inhibitors, biochemical, TCAMS library (AID 1159588; cut-off not given, nearly all actives have IC50 up to about 0.91 µM). The conditions noted are these: recombinant PfCDPK4, Kinase-Glo ATP depletion luminescence.

The record followed here is PubChem BioAssay.

Unmarked numbers belong to inactive results. For some of these results: Potency and affinity values are given separately. Calls of active or inactive are those of the source. Unless noted, no rule for the calls is given here.

Chain of L-lactate dehydrogenase (Plasmodium falciparum (isolate CDC / Honduras)) (Q27743 whole entry, looked up): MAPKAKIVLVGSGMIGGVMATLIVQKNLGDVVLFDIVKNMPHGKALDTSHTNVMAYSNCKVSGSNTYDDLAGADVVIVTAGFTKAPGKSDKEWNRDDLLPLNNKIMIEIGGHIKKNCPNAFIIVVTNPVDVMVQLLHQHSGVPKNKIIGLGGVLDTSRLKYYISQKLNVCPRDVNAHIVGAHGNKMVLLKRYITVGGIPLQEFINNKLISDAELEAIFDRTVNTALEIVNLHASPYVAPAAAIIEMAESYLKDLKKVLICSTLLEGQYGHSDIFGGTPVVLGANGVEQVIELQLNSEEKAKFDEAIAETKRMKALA
Chain of Calcium-dependent protein kinase 1 (Plasmodium falciparum (isolate 3D7)) (P62344 whole entry, looked up): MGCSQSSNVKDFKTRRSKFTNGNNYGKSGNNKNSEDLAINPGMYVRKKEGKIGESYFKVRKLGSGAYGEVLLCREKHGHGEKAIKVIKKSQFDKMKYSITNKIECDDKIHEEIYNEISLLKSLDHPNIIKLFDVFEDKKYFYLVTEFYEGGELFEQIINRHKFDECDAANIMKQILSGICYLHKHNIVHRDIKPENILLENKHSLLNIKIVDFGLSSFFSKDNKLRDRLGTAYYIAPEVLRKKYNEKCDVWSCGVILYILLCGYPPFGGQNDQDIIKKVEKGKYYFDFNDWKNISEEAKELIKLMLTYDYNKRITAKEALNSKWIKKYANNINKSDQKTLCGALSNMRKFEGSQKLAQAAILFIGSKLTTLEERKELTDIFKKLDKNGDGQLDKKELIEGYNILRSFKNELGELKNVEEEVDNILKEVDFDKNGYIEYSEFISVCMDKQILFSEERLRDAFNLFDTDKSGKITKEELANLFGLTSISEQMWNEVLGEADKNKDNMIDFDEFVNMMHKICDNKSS
Chain of Plasmodium falciparum protein kinase 6 (PK6, PF3D7_1337100) (Q8IDW1 1-305): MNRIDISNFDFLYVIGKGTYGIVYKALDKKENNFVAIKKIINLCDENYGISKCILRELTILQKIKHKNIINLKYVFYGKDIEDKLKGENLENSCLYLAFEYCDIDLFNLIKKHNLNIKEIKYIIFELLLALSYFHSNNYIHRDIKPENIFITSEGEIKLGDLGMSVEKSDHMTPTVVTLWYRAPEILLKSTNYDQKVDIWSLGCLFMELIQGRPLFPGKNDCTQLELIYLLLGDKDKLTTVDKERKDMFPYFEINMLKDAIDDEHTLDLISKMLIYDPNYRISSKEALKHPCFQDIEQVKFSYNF
Chain of Calcium-dependent protein kinase 4 (Plasmodium falciparum (isolate 3D7)) (Q8IBS5 whole entry, looked up): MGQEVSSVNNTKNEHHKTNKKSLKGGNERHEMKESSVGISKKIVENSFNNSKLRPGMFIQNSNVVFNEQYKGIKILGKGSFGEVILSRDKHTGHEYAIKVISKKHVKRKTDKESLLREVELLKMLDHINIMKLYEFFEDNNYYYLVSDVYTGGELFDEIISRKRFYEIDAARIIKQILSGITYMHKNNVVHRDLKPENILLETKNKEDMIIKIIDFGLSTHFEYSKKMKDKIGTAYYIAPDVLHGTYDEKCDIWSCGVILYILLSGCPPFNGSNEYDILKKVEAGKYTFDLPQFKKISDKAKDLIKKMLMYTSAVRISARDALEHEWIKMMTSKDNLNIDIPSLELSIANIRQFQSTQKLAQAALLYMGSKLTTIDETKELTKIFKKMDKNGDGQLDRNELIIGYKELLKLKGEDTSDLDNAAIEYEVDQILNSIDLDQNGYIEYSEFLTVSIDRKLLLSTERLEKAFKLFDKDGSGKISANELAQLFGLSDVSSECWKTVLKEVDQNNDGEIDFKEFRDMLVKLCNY
Chain of Protein kinase 7 (PK7), Plasmodium falciparum 3D7 (PF3D7_0213400) (Q7YTF7 1-343): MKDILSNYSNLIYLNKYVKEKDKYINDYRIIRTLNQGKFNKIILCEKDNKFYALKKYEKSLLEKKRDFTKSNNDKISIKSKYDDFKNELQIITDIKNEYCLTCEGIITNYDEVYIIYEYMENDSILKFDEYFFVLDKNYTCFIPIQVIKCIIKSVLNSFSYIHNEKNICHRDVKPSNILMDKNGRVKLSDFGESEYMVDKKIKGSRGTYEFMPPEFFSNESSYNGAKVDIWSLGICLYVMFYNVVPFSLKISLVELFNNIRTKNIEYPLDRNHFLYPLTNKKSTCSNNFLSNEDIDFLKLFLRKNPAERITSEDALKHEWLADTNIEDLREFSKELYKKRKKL

Broadly, the inhibition is the change of the read-out against control, counted positive when it falls. Regarding `COc1cccc(CN2CCCC(OC(c3ccc(F)cc3)c3ccc(F)cc3)C2)c1O` (stereo not given), the growth inhibition in experiment [1] and in experiment [4] was 95% (active) each time. For the same molecule, the inhibition in experiment [2] is 8%; in experiment [3], 5%. Further, the outcome in experiment [5], in experiment [6], in experiment [7] and in experiment [8] was inactive.
Take `Cc1cccc2[nH]c(-c3ccc(-c4ccc(C(=O)NCCc5cn(C)cn5)cc4)s3)nc12`: the growth inhibition in experiment [1] is 8%; in experiment [4], 88% (active). Besides, the inhibition was -6% in experiment [2] and -2% in experiment [3]. Moreover, the result in experiment [5], in experiment [6], in experiment [7] and in experiment [8] was inactive.
In the case of `COc1ccc(-c2cncc(-c3ccc(OC)c(OC)c3)n2)cc1OC`, the growth inhibition is 90% (active) in experiment [1] and 95% (active) in experiment [4]. Further, the inhibition in experiment [2] and in experiment [3] was 6% each time. Moreover, the result in experiment [5], in experiment [6], in experiment [7] and in experiment [8] was inactive.
Take `CN(Cc1ccccc1)C1CCCN(c2cc(NC(=O)c3ccc(F)cc3)ccn2)C1` (stereo not given): the growth inhibition is 95% (active) in experiment [1] and 93% (active) in experiment [4]. For the same molecule, the inhibition in experiment [2] is 7%; in experiment [3], 0%. Moreover, the outcome in experiment [5], in experiment [6], in experiment [7] and in experiment [8] was inactive.
`Cc1cc(N2Cc3ccccc3C2)nc(Nc2cccc(C#N)c2)n1`: the growth inhibition in experiment [1] was 97% (active); in experiment [4] it was 100% (active). In addition, the results for the inhibition in experiment [2] and in experiment [3] were 6% and -2%, respectively. Moreover, the result in experiment [5], in experiment [6], in experiment [7] and in experiment [8] was inactive.
`Cc1ccccc1C1CCN(C2CCC(NC(=O)/C=C/c3cccc(Cl)c3F)CC2)CC1` (stereo not given): the growth inhibition in experiment [1] was 37%; in experiment [4], 101% (active). Besides, the values for the inhibition in experiment [2] and in experiment [3] were 87% (active) and 4%, respectively. Also, the outcome in experiment [5], in experiment [6], in experiment [7] and in experiment [8] was inactive.
Take `C[C@@H]1CN(c2cnn(Cc3ccc(NC(=O)Nc4ccc(-c5ccccc5)cc4)cc3)c(=O)c2Cl)C[C@H](C)N1`: the growth inhibition is 46% in experiment [1] and 100% (active) in experiment [4]. For the same molecule, the inhibition in experiment [2] was 82% (active); in experiment [3], -3%. For the same molecule, the outcome in experiment [5], in experiment [6], in experiment [7] and in experiment [8] was inactive.
With `CC(Cc1ccc(CNC(=O)c2ccc(CC(C)NCCc3cccc(Cl)c3)cc2)cc1)NCCc1cccc(Cl)c1` (stereo not given), the growth inhibition in experiment [1] is 66% (active); in experiment [4], 99% (active). The inhibition in experiment [2] was 99% (active); in experiment [3] it was -2%. In addition, the outcome in experiment [5], in experiment [6], in experiment [7] and in experiment [8] was inactive.
Turning to `Cc1ccc2cc(C3NC(=O)c4ccccc4N3)c(Cl)nc2c1` (stereo not given), the growth inhibition in experiment [1] is 38%; in experiment [4], 91% (active). For the same molecule, the inhibition in experiment [2] is -6%; in experiment [3] it was 1%. Moreover, the result in experiment [5], in experiment [6], in experiment [7] and in experiment [8] was inactive.
With `Clc1ccc(OCc2ccccc2)c(-c2nc(-c3nc4ccc(Cl)cc4[nH]3)cs2)c1`, the growth inhibition was 60% (active) in experiment [1] and 99% (active) in experiment [4]. For the same molecule, the inhibition in experiment [2] is -9%; in experiment [3], -3%. The outcome in experiment [5], in experiment [6], in experiment [7] and in experiment [8] was inactive.
`Cc1cc(N2CC=CCC2)nc(/N=C(\N)Nc2ccc(Br)cc2)n1`: the figures for the growth inhibition in experiment [1] and in experiment [4] were 41% and 98% (active), respectively. Also, the results for the inhibition in experiment [2] and in experiment [3] were 10% and -3%, respectively. The outcome in experiment [5], in experiment [6], in experiment [7] and in experiment [8] was inactive.
For `Cc1ccc(C)c(C2CCN(CCCCNC(=O)c3ccc(NC(=O)c4ccc(Cl)cc4)cc3)CC2)c1`, the figures for the growth inhibition in experiment [1] and in experiment [4] were 13% and 94% (active), respectively. Further, the inhibition in experiment [2] is 15%; in experiment [3], 7%. For the same molecule, the outcome in experiment [5], in experiment [6], in experiment [7] and in experiment [8] was inactive.
In the case of `Cc1cc(Nc2ccc(C)c(Cl)c2)n2nc(C(F)(F)F)nc2n1`, the figures for the growth inhibition in experiment [1] and in experiment [4] were 97% (active) and 98% (active), respectively. Besides, the inhibition in experiment [2] and in experiment [3] was 2% in each case. Further, the outcome in experiment [5], in experiment [6], in experiment [7] and in experiment [8] was inactive.
With `COc1ccccc1CCCON1C(N)=NC(N)=NC1(C)C`, the growth inhibition in experiment [1] was 92% (active); in experiment [4], 95% (active). The inhibition was 68% (active) in experiment [2] and -1% in experiment [3]. The result in experiment [5], in experiment [6], in experiment [7] and in experiment [8] was inactive.
For the molecule `COc1cc2nc(NCC3CCN(C(=O)c4ccc(-c5ccc(C(=O)N(C)C)cc5C)cc4)CC3)nc(N)c2cc1OC`, the growth inhibition was 34% in experiment [1] and 101% (active) in experiment [4]. The inhibition in experiment [2] was 2%; in experiment [3], 1%. Also, the outcome in experiment [5], in experiment [6], in experiment [7] and in experiment [8] was inactive.
`Cc1ccc(NC(=O)c2cc(Br)cc(N3CCC(N(C)C)CC3)c2)cc1F`: the growth inhibition is 80% (active) in experiment [1] and 100% (active) in experiment [4]. Besides, the inhibition in experiment [2] is 23%; in experiment [3], -3%. The outcome in experiment [5], in experiment [6], in experiment [7] and in experiment [8] was inactive.
In the case of `COc1cc2sc(=NC(=O)c3cccc([N+](=O)[O-])c3)n(C)c2cc1OC`, the growth inhibition in experiment [1] was 79% (active); in experiment [4], 92% (active). The inhibition in experiment [2] was 5%; in experiment [3] it was -3%. In addition, the outcome in experiment [5], in experiment [6], in experiment [7] and in experiment [8] was inactive.
With `CCC[C@@H]([C@@H](CC(C)C)C(=O)N[C@@H](CCCNc1nccc(C(F)(F)F)n1)C(=O)Nc1nccs1)N(O)C=O`, the growth inhibition in experiment [1] is 98% (active); in experiment [4], 99% (active). For the same molecule, the inhibition in experiment [2] is -4%; in experiment [3] it was 8%. The outcome in experiment [5], in experiment [6], in experiment [7] and in experiment [8] was inactive.
As for `CN1CCCC(CN2CCN(Cc3ccc(-c4cccc(-c5nc6ccc(F)cc6[nH]5)c4)cc3)CC2)C1` (stereo not given), the growth inhibition is 99% (active) in experiment [1] and 100% (active) in experiment [4]. The inhibition is 92% (active) in experiment [2] and -2% in experiment [3]. For the same molecule, the result in experiment [5], in experiment [6], in experiment [7] and in experiment [8] was inactive.
As to `O=C(N[C@H]1CCN(Cc2ccc(OCCCN3CCCCC3)cc2)C1)c1cc(Cl)cc(Cl)c1`, the growth inhibition is 35% in experiment [1] and 99% (active) in experiment [4]. For the same molecule, the inhibition was 13% in experiment [2] and -1% in experiment [3]. The result in experiment [5], in experiment [6], in experiment [7] and in experiment [8] was inactive.
